Source: PubChem BioAssay (National Center for Advancing Translational Sciences (NCATS))
A selection: hits, their analogues and other compounds. The true share with any hit is near 1.2%.
EPAC2 ag – agonists of human EPAC2 (RAPGEF4) | EPAC2 activation, biochemical qHTS; response scale: 100% = 6.5 mM cAMP response | actives 0.079% (n = 360,000) | Potency, µM (titrated, usually from 154 µM), inactives show at the highest dose activation, actives largely listed as activators | Q8WZA2; also: nearly all actives have a fitted effect of over 50% in size
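EPAC2 (100 nM) mixed with Rap1B loaded with BODIPY-GDP (250 nM) plus 50 uM unlabeled GDP; compounds pinned in, 5 min RT, then read every 5 min for 30 min (ex 480, em 540 nm). Normalized to cAMP control.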
EPAC1 antagonist – blocks human EPAC1 exchange factor. EPAC1 GEF assay, Rap1b-BODIPY-GDP exchange fluorescence. Potency, µM (doses to about 115 µM), for the others: at the top dose activity change, negative = inhibition, actives largely listed as inhibitors. actives 0.14% (n = 360,000). O95398. AID 720709;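 also: plate controls were vehicle for no effect and positive control for full effect; nearly all actives have a fitted effect of over 50% in size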
Target sequence (O95398 whole entry, looked up): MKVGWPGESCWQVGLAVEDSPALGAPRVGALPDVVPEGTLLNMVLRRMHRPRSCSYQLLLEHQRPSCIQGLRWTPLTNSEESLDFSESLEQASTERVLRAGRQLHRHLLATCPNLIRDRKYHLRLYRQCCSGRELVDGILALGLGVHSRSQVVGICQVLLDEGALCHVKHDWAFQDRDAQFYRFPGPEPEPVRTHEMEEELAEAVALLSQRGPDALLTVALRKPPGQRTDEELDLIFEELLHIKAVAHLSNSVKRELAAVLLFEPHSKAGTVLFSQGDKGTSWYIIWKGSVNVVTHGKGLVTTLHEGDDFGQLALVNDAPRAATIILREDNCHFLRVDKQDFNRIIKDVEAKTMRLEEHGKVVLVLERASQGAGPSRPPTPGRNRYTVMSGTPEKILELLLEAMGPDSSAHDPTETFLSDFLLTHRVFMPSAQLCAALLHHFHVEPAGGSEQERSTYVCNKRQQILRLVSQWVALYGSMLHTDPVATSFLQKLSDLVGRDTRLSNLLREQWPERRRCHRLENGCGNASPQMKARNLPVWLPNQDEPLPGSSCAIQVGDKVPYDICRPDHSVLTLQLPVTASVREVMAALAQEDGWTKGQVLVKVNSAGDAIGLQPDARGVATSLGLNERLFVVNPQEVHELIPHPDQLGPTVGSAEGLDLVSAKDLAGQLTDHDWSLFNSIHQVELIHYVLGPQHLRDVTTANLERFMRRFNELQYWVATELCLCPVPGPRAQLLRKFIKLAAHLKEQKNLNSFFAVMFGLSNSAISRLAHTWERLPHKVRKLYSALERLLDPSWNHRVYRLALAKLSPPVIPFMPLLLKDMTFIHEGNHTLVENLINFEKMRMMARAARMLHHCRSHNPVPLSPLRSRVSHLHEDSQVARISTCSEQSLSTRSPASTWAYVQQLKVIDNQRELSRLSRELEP
EPAC2 antag – antagonists of human EPAC2; EPAC2 GEF exchange of Rap1B-BODIPY-GDP, fluorescence; Potency, µM (doses to about 114 µM), for the others: top-dose activity, negative = inhibition, actives largely listed as inhibitors; actives 0.18% (n = 360,000); AID 720708; also: % is scaled to controls: 0 for no effect and ±100 for the full control effect; nearly all actives have a fitted effect of over 45% in size
USP1-UAF1 inh – blocks the human USP1/UAF1 deubiquitinase complex; O94782; recombinant USP1/UAF1, Ub-Rhodamine cleavage fluorescence; Potency, µM (doses to about 57.1 µM), for inactives: at the top dose activity change, negative = inhibition, usual class: inhibitors; actives 0.23% (n = 390,000); AID 743255; also: % is scaled to controls: 0 for no effect and ±100 for the full control effect; nearly all actives have a fitted effect of over 60% in size
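In this screen, compounds sit with the deubiquitinase complex (1nM) for 15 min at room temperature before Ub-Rho is added at 150nM final. Fluorescence rise is then followed for 6 reads every 60 seconds.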
EPAC1 ag – EPAC1 (human) agonism. O95398. EPAC1 agonist qHTS, biochemical assay; response scale: 100% = response to 6.5 mM cAMP. Potency, µM (doses to about 154 µM), for inactives: at the top dose activation, hits mostly activators. actives 0.073% (n = 360,000); also: nearly all actives have a fitted effect of over 60% in size
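Read-out is the fluorescence drop as BODIPY-GDP leaves Rap1B (480 nm excitation, 540 nm emission), recorded every 5 minutes over 30 minutes. Reactions held 100 nM EPAC1, 250 nM Rap1B–BODIPY-GDP and 50 uM GDP, with 6.5 mM cAMP setting full activation.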
VDR inhibitor – vitamin D3 receptor (human) inhibition; AID 504847; VDR-SRC2-3 peptide fluorescence polarization, 2 h; Potency, µM, inactives show max response, negative = inhibition, hits mostly inhibitors; actives 0.93% (n = 400,000); also: % is scaled to controls: 0 for no effect and ±100 for the full control effect
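Fluorescence polarization assay measuring small-molecule disruption of VDR binding to the coregulator peptide SRC2-3. Compounds were pin-transferred (23 nl) into the reagent mix and incubated 2 h at room temperature before reading.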
Active calls of the source: *; [ ] = dose if it differs, or a comment. Calls follow the shape of the dose curve; as a rule, active = well fitted curve in the direction sought with a large enough effect; inconclusive = small, poorly fitted or top-dose-only effect, or another doubt; inactive = no such curve, though single readings can be large; an effect the other way counts as inactive or inconclusive. Potency is read from the fitted curve at half-maximal effect.

How did Cn1c(Sc2ccc([N+](=O)[O-])cc2C(F)(F)F)nnc1-c1ccccc1 do in these assays?
EPAC2 ag: 0%; EPAC1 antagonist: 5%; EPAC2 antag: 12%; USP1-UAF1 inh: -19%; EPAC1 ag: -3%; VDR inhibitor: -5%

What do the screens show for `Cc1ccc2c(n1)sc1c(=O)n(-c3cccc(C(F)(F)F)c3)nnc12`?
USP1-UAF1 inh: -10%; VDR inhibitor: 28%

How did O=C(O)COc1ccc(/C=C/c2nc3ccc([N+](=O)[O-])cc3s2)cc1 do in these assays?
EPAC2 ag: 4%; EPAC1 antagonist: 2%; EPAC2 antag: -25%; USP1-UAF1 inh: -17%; EPAC1 ag: 10%; VDR inhibitor: 32µM*

How did O=C(O)CCCCCN1C(=O)/C(=C/c2cn(-c3ccccc3)nc2-c2cccs2)SC1=S do in these assays?
EPAC2 ag: 24%; EPAC1 antagonist: 50%; EPAC2 antag: 66%; USP1-UAF1 inh: inconclusive; EPAC1 ag: 89µM*; VDR inhibitor: -4%

What do the screens show for `CC(=O)c1cccc(NC(=O)c2c(C)nn(-c3ccc(F)cc3)c2-n2cccc2)c1`?
USP1-UAF1 inh: -34%; VDR inhibitor: 4%

How did CCOc1ccc(NC(=NCc2ccc3c(c2)OCO3)SC2CC(=O)N(c3ccc(C(=O)O)cc3)C2=O)cc1 (stereo unspecified) do in these assays?
EPAC2 ag: 1%; EPAC1 antagonist: 28µM*; EPAC2 antag: -15%; USP1-UAF1 inh: -2%; EPAC1 ag: inconclusive; VDR inhibitor: -3%

Results for CN(Cc1ccccc1)C(=O)[C@H](Cc1ccc2ccccc2c1)NC(=O)[C@@H]1C[C@@H](O)CN1C(=O)c1cn(C)c2ccccc12 ?
VDR inhibitor: 3%

Results for Clc1nssc1=Nc1nncs1 ?
EPAC2 ag: 4%; EPAC1 antagonist: 18%; EPAC2 antag: -6%; USP1-UAF1 inh: -23%; EPAC1 ag: -3%; VDR inhibitor: 5.6µM*

What do the screens show for `CCOc1ccc2nc(NC3=NC(C)(C)C=C(C)N3)nc(C)c2c1`?
EPAC2 ag: -2%; EPAC1 antagonist: 5%; EPAC2 antag: 6%; USP1-UAF1 inh: -15%; EPAC1 ag: 2%; VDR inhibitor: 19%

Results for CCOC(=O)c1sc(N/N=C/c2cccc(C)c2)nc1C ?
EPAC2 ag: -14%; EPAC1 antagonist: 3%; EPAC2 antag: 3%; USP1-UAF1 inh: -20%; EPAC1 ag: 2%; VDR inhibitor: 3%

How did COc1ccc(CNC(=O)CCc2c(C)nc3nc(CNC(=O)OC(C)(C)C)nn3c2C)cc1 do in these assays?
USP1-UAF1 inh: -15%; VDR inhibitor: 2%

What do the screens show for `Cc1sc(-n2cccc2)c(C(C)NC(=O)Nc2ccccc2Cl)c1C` (stereo unspecified)?
USP1-UAF1 inh: -20%; VDR inhibitor: 4%

What do the screens show for `CCOc1ccc(NC(=O)/C(C#N)=C/c2ccc(N3CCCC3)c(C)c2)cc1`?
EPAC2 ag: 1%; EPAC1 antagonist: 90%; EPAC2 antag: 16%; USP1-UAF1 inh: -25%; EPAC1 ag: 112µM*; VDR inhibitor: -7%

What do the screens show for `CN1[C@@H]2CC(OC(=O)[C@H](CO)c3ccccc3)C[C@@H]1[C@H]1O[C@H]12` (stereo partly specified)?
VDR inhibitor: -1%

How did COc1ccc(OCC(=O)N/N=C/c2ccc(OC)c(OC)c2C(=O)O)cc1 do in these assays?
EPAC2 ag: 5%; EPAC1 antagonist: 0%; EPAC2 antag: 14%; USP1-UAF1 inh: -21%; EPAC1 ag: 3%; VDR inhibitor: -8%

How did O=C(CCCC(=O)c1ccc(O)cc1)c1ccc(O)cc1 do in these assays?
EPAC2 ag: -7%; EPAC1 antagonist: -9%; EPAC2 antag: -5%; USP1-UAF1 inh: -2%; EPAC1 ag: -2%; VDR inhibitor: -13%

How did CCCc1cc2c(cc1N(C)S(=O)(=O)c1ccccc1)OCO2 do in these assays?
EPAC2 ag: 9%; EPAC1 antagonist: -16%; EPAC2 antag: 28µM*; USP1-UAF1 inh: -7%; EPAC1 ag: 10%; VDR inhibitor: -5%

Results for Cc1ccc2c(c1)C(=O)C1(O)CCN(c3ccccc3)C1=N2 (stereo unspecified) ?
VDR inhibitor: -5%

Results for COc1ccc(C(=O)c2sc3nc4c(c(C(F)(F)F)c3c2N)CN(C(C)=O)CC4)cc1OC ?
USP1-UAF1 inh: 40µM*; VDR inhibitor: -2%

Results for O=C(Nc1c(Cl)cc([N+](=O)[O-])cc1Cl)c1cc(Cl)ccc1O ?
VDR inhibitor: 0%

Results for C=CCN(CC=C)C(=S)NC(=O)/C=C/c1ccc(C)cc1 ?
EPAC2 ag: -11%; EPAC1 antagonist: 6%; EPAC2 antag: 1%; USP1-UAF1 inh: -16%; EPAC1 ag: -5%; VDR inhibitor: 0%

Results for CC1=NN(c2ccc(Cl)cc2)C(=O)C1C(c1cccc(O)c1)c1c(C)[nH]n(-c2ccc(Cl)cc2)c1=O (stereo unspecified) ?
EPAC2 ag: -6%; EPAC1 antagonist: inconclusive; EPAC2 antag: -17%; USP1-UAF1 inh: -11%; EPAC1 ag: 2%; VDR inhibitor: 79µM*

Results for CNc1ccc(/C=C2\COc3ccccc3C2=O)cc1[N+](=O)[O-] ?
EPAC2 ag: -10%; EPAC1 antagonist: -14%; EPAC2 antag: -3%; USP1-UAF1 inh: -12%; EPAC1 ag: -4%; VDR inhibitor: -9%

Results for CCOC(=O)c1cc2n(c1/N=C/N(C)C)-c1ccccc1C2=O ?
EPAC2 ag: 100µM*; EPAC1 antagonist: 137%; EPAC2 antag: 48%; USP1-UAF1 inh: 25µM*; EPAC1 ag: 100µM*; VDR inhibitor: 1%

How did Cc1ccccc1-c1ccc2ncnc(NCCN3CCOCC3)c2c1 do in these assays?
VDR inhibitor: 50µM*

Results for Cc1ccc(C)c(CN2C(=O)c3ccccc3S(=O)c3ccc(C(=O)NCCc4ccc(Cl)cc4)cc32)c1 (stereo unspecified) ?
USP1-UAF1 inh: -7%; VDR inhibitor: -13%

How did Cc1ccc(CCNC(=O)c2cc3ccccn3n2)cc1 do in these assays?
USP1-UAF1 inh: -17%; VDR inhibitor: 4%

How did O=C(O)COc1cccc2c1CCC=C2CCO/N=C(\c1ccccc1)c1cccnc1 do in these assays?
VDR inhibitor: 50µM*

How did CCSc1nc2ccccc2c(=O)n1C1CCOC(C)(C)C1 (stereo unspecified) do in these assays?
EPAC2 ag: 19%; EPAC1 antagonist: -11%; EPAC2 antag: 40µM*; USP1-UAF1 inh: -25%; EPAC1 ag: 3%; VDR inhibitor: 2%
